The whole screen tested about 48,000 compounds, of which about 13,000 (27%) showed an effect of 50% or more. The list shows a part of the results.
Test system: Wolbachia pipientis
Assay: Anti-Wolbachia Cell-Based Screen
Format: functional
Set-up: scale not given: in the data most compounds retested in dose-response had high values
Settings: 5 µM

Row | SMILES | Percent Effect [%]
1 | COc1cc(CNC(=O)c2csc(Br)c2)ccn1 | 70.51
2 | Cc1ncc(S(=O)(=O)N(CC(C)C)c2cccc(O)c2)s1 | -3.046
3 | COCCN1C[C@H]2CCN(c3ncccn3)CC[C@H]2S1(=O)=O | -6.135
4 | Cn1cnnc1Sc1ccc(NC(=O)C2CC2)cc1Cl | -0.08341
5 | CCn1c(C)nnc1SCCNC(=O)c1cnc(N(C)C)nc1C | -11.93
6 | COC(=O)CCNC(=O)c1nnn(-c2ccc(F)cc2)c1C1CC1 | 1.406
7 | CCOCCOC(C)C(=O)Nc1ccc2[nH]c(C)cc2c1 (centres undefined) | 4.03
8 | O=C(NCc1nnc2n1CCC2)c1ccc(C2CCCO2)s1 (centres undefined) | 92.93
9 | Cc1ccc(S(=O)(=O)NCc2[nH]ncc2Br)cc1C | -4.089
10 | COc1ccc(Cl)cc1CC(=O)NS(=O)(=O)c1ccc(C(N)=O)cc1 | 102.7
11 | CC(NCc1cnc(C2CCC2)s1)c1ccc(-n2cncn2)cc1 (centres undefined) | -68.33
12 | Clc1ccccc1-c1nc(CNC2CCc3ncnn3C2)co1 (centres undefined) | 83.87
13 | CC(C)n1ccnc1CN1CCOC(CCc2ccccc2)C1 (centres undefined) | -13.14
14 | CCc1ncnc(N(C)CC2CCCCO2)c1F (centres undefined) | 6.222
15 | CC(C)(C)NC(=O)CN1CCCN(Cc2cc(C#N)ccc2F)CC1 | -2.969
16 | Cc1nc(C)c(CC(=O)N2C[C@H]3CC[C@@H]2CN(C(=O)N(C)C)C3)c(=O)[nH]1 | -5.688
17 | Cl.O=C(O)CC1CN(Cc2ccccc2)CCO1 (centres undefined) | -7.682
18 | CNC(=O)c1ccc(C2CN(C(=O)c3scnc3C)CCO2)nc1 (centres undefined) | 111.8
19 | Cn1cc(-c2ncc3c(c2C(=O)O)CCN(Cc2ccccn2)C3)cn1.O=C(O)C(F)(F)F.O=C(O)C(F)(F)F | 106.1
20 | c1cc(CNc2nnc(Cc3ccsc3)o2)cs1 | -17.73
21 | COCCN1CCO[C@H]2CN(Cc3cc[nH]n3)C[C@H]21.O=C(O)C(F)(F)F.O=C(O)C(F)(F)F | 90.56
22 | CN(C)c1ccc(NC(=O)N2CCc3sccc3C2)cn1 | -14.46
23 | CC(=O)c1ccc(C(=O)N2C[C@@H]3CC[C@H](C2)N(CC2CCC2)C3)s1 | -8.325
24 | Cc1noc(COCC(=O)N2CCCCC2c2nccs2)n1 (centres undefined) | -17.81
25 | CCc1ccc(S(=O)(=O)Nc2cnc(N3CCOCC3)nc2)cc1 | 1.019

Row | SMILES | Percent Effect [%]
26 | COc1ccc2c(CN3CCN(Cc4cccc(F)c4)CC3)n[nH]c2c1 | 2.522
27 | Cc1ccccc1N1CC2(CCCCN2CC2CC2)CC1=O.O=C(O)C(F)(F)F (centres undefined) | 0.424
28 | CC(=O)Nc1ccc(Oc2cccc(CN3CCCC3)c2)cc1 | -8.686
29 | Cc1nc(Cn2cc(C#N)c(=O)c3ccccc32)no1 | -5.414
30 | Cc1ccc(Cl)c(C(C(=O)O)N(C)Cc2cnn(C)c2)c1 (centres undefined) | -5.56
31 | NC(=O)CN1CCC(C(=O)N2CCCC(OCc3cccnc3)C2)CC1 (centres undefined) | -8.18
32 | Cn1cc(CN2CCCC(CCCc3ccccn3)(C(N)=O)C2)cn1 (centres undefined) | 84.15
33 | CCCc1cc(C(=O)N2CCC3(CCCNC3=O)C2)cs1 (centres undefined) | 9.333
34 | CNS(=O)(=O)CCCN1CCCCCC1c1ccc(C)o1 (centres undefined) | -40.39
35 | CCN1CCC(CC(=O)NCc2cc(C)nn2C)CC1 | -11.94
36 | COc1ccc(CNC(Cc2ccsc2)c2ccc(C)cn2)c(OC)c1 (centres undefined) | 101.2
37 | O=C(NCCn1ccnc1)NCC(c1ccco1)N1CCCCC1 (centres undefined) | -2.241
38 | COc1ccccc1CN1CC(OC)CN(C(=O)OCC(C)C)CC1=O (centres undefined) | 116.7
39 | O=c1ccc(-c2cccs2)nn1CN1CCN(Cc2ccccc2)CC1 | 10.59
40 | O=S(=O)(CC1CC1)c1ncc(CN2CCOCC2)n1CC1CCCO1 (centres undefined) | 1.621
41 | CC(C)Cc1cc(NC(=O)c2cc(Cl)c[nH]2)n(C)n1 | 97.83
42 | Cc1c(C2NC3(CCCC3)C(=O)N2CC2CC2)cc(C#N)n1C (centres undefined) | -11.2
43 | COc1cc(CN(C)C(=O)NCC(=O)NC(C)C)ccc1SC | -30.2
44 | Cc1nsc(NC(=O)N2CCCCC2CCCO)n1 (centres undefined) | 3.459
45 | CC(CNC(=O)Nc1cn[nH]c1)N1CCc2ccccc2C1 (centres undefined) | -5.86
46 | COc1ccc(OC)c(CNc2nnc(C(C)(C)C)o2)c1 | 112.6
47 | CN1C(=O)CC(c2ccncc2)C12CCN(c1ncccn1)CC2.O=C(O)C(F)(F)F (centres undefined) | -40.6
48 | CCc1ccc(CNC2(c3ccc(F)cc3)CCOCC2)o1 | 6.225
49 | CC(C)c1nc(CN(C)CC2CCN(CCO)CC2)no1 | -11.77
50 | NC(=O)[C@@H]1CN2CCN(C(=O)C3CC3)C[C@@H]2[C@H]1c1ccccc1 | 100.9

Row | SMILES | Percent Effect [%]
51 | Cc1cc(NC(=O)C(C)N2CCN(c3nc(C)ns3)CC2)on1 (centres undefined) | 15.5
52 | CN1C(=O)CC2(CCN(S(=O)(=O)C3CC3)CC2)c2ccccc21 | 18.32
53 | CCN1CCC(CNCc2c[nH]nc2C(C)(C)C)C1.Cl (centres undefined) | 95.83
54 | CC(C(=O)N1CCn2cncc2C1)N1C[C@@H](C)O[C@@H](C)C1 (some centres undefined) | 4.778
55 | CC(C)c1nsc(NC2CC(=O)N(C(C)(C)C)C2)n1 (centres undefined) | 1.592
56 | O=C(c1cncs1)N1CCOCC(Cc2ccccn2)C1 (centres undefined) | 121.8
57 | O=C(CN1C(=O)c2ccccc2CS1(=O)=O)c1ccc(Cl)cc1 | -11.99
58 | O=C(NC1CC1)[C@@H]1C[C@@H]2CCN(Cc3ccccc3)C[C@@H]2O1.O=C(O)C(F)(F)F | -0.7056
59 | CN(C)c1ncc(-c2cc(C(=O)O)n(CC3CC3)c2)cn1 | 1.495
60 | C[C@]1(O)CN(CC(=O)N2CCCC2)CC[C@@H]1Oc1cccc(F)c1 | 121.7
61 | O=C(c1nc(-c2ccc3cc[nH]c3c2)no1)N1CCCC1 | 5.655
62 | COc1c(CNC2CCN(CC(=O)NC3CC3)CC2)c(C)nn1C | -12.1
63 | CNc1nc(C(=O)NCc2cccnc2N(C)C2CCCCC2)cs1 | 1.168
64 | COCCN(CCOC)c1ncccc1Cl | 3.894
65 | O=C(NCCNc1ncccn1)C1CCN(C(=O)C2CC2)CC1 | 7.876
66 | O=C(c1ccnnc1)N1C[C@H]2CCC[C@@H](OCc3cccnc3)[C@@H]2C1 | -7.774
67 | CC(=O)N1CCC2(CC1)CC(N1CCOCC1)c1ccc(C)cc12.O=C(O)C(F)(F)F (centres undefined) | 0.6002
68 | CN(C)C(=O)CN1C[C@@H]2CC[C@H](C1)N(Cc1ccc3nsnc3c1)C2 | 10.45
69 | COCCC1COC2(CCN(C(=O)C3CCCC3)CC2)C1 (centres undefined) | -1.347
70 | Cc1csc(C2CCCCN2C(=O)c2cc(C)n(C)n2)n1 (centres undefined) | 98.18
71 | CCN1CCC(NC(=O)Cn2cc(C)c3ccccc32)CC1 | -38.76
72 | Cn1cc(CN2CCOCC3(C2)CN(c2ccccc2)C(=O)CO3)cn1.O=C(O)C(F)(F)F (centres undefined) | -5.421
73 | O=C(Cn1nc2c(cc1=O)CSCC2)NC(Cc1ccccc1)C(=O)O (centres undefined) | 28.51
74 | Cc1ccn(CCC(=O)NCc2ccco2)n1 | 113.3
75 | c1ccc2c(c1)nc1n2[C@@H](CNCc2nccs2)COC1 | 3.551

Row | SMILES | Percent Effect [%]
76 | CO[C@H]1CN(Cc2ccccc2F)[C@@H]2CCCO[C@H]12 | 2.761
77 | O=c1cc(CNCc2ccc3c(c2)OCO3)nc2ccc(Br)cn12 | 115.5
78 | CC(C)c1nc(C2CCCN(c3nccc(N4CCCC4)n3)C2)no1 (centres undefined) | -3.198
79 | CC(=O)c1cc(CC(=O)N2CCCC2c2nc(C(C)C)no2)cs1 (centres undefined) | -13.65
80 | COCCCSc1ccc(NCc2ccc(C)cn2)cc1 | -7.055
81 | CN(C)CCCNC(=O)c1ccc(Cl)cc1Cl | 119
82 | CN1CCN(CCCNCc2cc(O)c3cc(F)ccc3n2)CC1 | -16.72
83 | CC(C)CO[C@H]1CN(S(=O)(=O)c2cn(C)cn2)[C@@H]2CCCO[C@H]12.O=C(O)C(F)(F)F | -4.682
84 | c1ncn(CCNC2CCCN(Cc3noc(C4CC4)n3)C2)n1 (centres undefined) | 10.95
85 | CN(C)CCN1C[C@@H]2CN(C(=O)c3ccsc3)C[C@@H]2C1=O.O=C(O)C(F)(F)F | -6.945
86 | COc1cccc(CN2C[C@H]3CC[C@H]2C3)c1OCCN1CCOCC1 | 3.067
87 | O=C1OCCN1Cc1cccc(C(F)(F)F)c1F | -20.92
88 | O=C(O)C(F)(F)F.c1ccc(-c2ccc3nc(C4CCN(CC5CC5)CC4)nn3c2)cc1 | 21.53
89 | Cc1noc(C)c1CN1C[C@@H](C(=O)O)[C@H](C(C)C)C1 | -19.42
90 | Cc1cc(C)c(S(=O)(=O)Nc2c(C)nc(N3CCCC3)nc2C)cc1C | 12.58
91 | CN(Cc1n[nH]c2c1CCC2)C(=O)c1cc(-c2cccn2C)n[nH]1 | 101.4
92 | CCCc1cc(C(=O)N(Cc2cccnc2)Cc2cccnc2)[nH]n1 | -21.08
93 | O=C(CCc1ccc(-n2cnnn2)cc1)Nc1ccncc1 | 118.2
94 | Cc1cccc(N2CCN(C(=O)CN3CCN(CCO)CC3)CC2)c1 | -11.5
95 | O=C(C1COCCO1)N1CCN(CC(F)(F)F)c2ccccc21 (centres undefined) | 122.9
96 | Cc1nnc2n1CCN(Cc1csc(-c3ccc(F)cc3)n1)C2 | -7.701
97 | Cc1ncsc1CN1C[C@H](C(=O)N2CCCO2)[C@@H]2CCO[C@@H]2C1.O=C(O)C(F)(F)F.O=C(O)C(F)(F)F | -11.3
98 | Cc1cc(C)n(C2CN(CC(O)Cn3cccn3)C2)n1 (centres undefined) | -3.488
99 | CC1(C)OC(=O)N(CCOc2ccc(F)cc2)C1=O | 112.1
